# The supplement of paper PMC10412459
# System: K562 SF3B1 K700E vs K562 SF3B1 WT
# Assay: surviving fraction ratio K562 SF3B1 K700E / K562 SF3B1 WT (each relative to DMSO); higher = less selective killing of SF3B1 K700E cells
# Conditions: 5 days
# In short: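 Isogenic K562 cells carrying an engineered SF3B1 hotspot allele and matched SF3B1 wild-type cells were screened against an in-house 80-compound library in 384-well plates. Plates were seeded at 250 cells per well, and compounds were added 24 h later at 0.5, 1, 5, 10, 50, 100, 500 and 1,000 nM, with continuous culture for 5 d. Viability was read by CellTiter-Glo. The value is the mutant-to-wild-type ratio of surviving fractions, each normalised to DMSO.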
Compound,surviving fraction ratio K562 SF3B1 K700E / K562 SF3B1 WT (0.5nM),surviving fraction ratio K562 SF3B1 K700E / K562 SF3B1 WT (1nM),surviving fraction ratio K562 SF3B1 K700E / K562 SF3B1 WT (5nM),surviving fraction ratio K562 SF3B1 K700E / K562 SF3B1 WT (10nM),surviving fraction ratio K562 SF3B1 K700E / K562 SF3B1 WT (50nM),surviving fraction ratio K562 SF3B1 K700E / K562 SF3B1 WT (100nM),surviving fraction ratio K562 SF3B1 K700E / K562 SF3B1 WT (500nM),surviving fraction ratio K562 SF3B1 K700E / K562 SF3B1 WT (1000nM)
C[C@]12CC[C@H](O)CC1=CC[C@@H]1[C@@H]2CC[C@]2(C)C(c3cccnc3)=CC[C@@H]12,1.04,0.918,0.91,0.915,0.899,1.01,0.995,0.937
NS(=O)(=O)OC[C@@H]1C[C@@H](n2ccc3c(N[C@H]4CCc5ccccc54)ncnc32)C[C@@H]1O,0.743,0.708,0.772,0.687,0.74,1.51,1.22,1.07
NC1(c2ccc(-c3nc4ccn5c(=O)[nH]nc5c4cc3-c3ccccc3)cc2)CCC1,0.882,0.849,0.841,0.686,0.61,0.706,0.654,0.626
CCCCCCCCCCCCCCCC(=O)Nc1ccn([C@@H]2O[C@H](CO)[C@@H](O)[C@@H]2C#N)c(=O)n1 [Sapacitabine],0.952,–,0.99,–,0.729,–,1.27,–
O=C(c1cc(Cc2n[nH]c(=O)c3ccccc23)ccc1F)N1CCN(C(=O)C2CC2)CC1 [olaparib],0.978,0.979,0.926,0.839,0.947,1.02,1.1,0.871
COc1cc([C@@H]2c3cc4c(cc3[C@@H](O[C@@H]3O[C@@H]5CO[C@@H](C)O[C@H]5[C@H](O)[C@H]3O)[C@H]3COC(=O)[C@H]23)OCO4)cc(OC)c1O [etoposide],0.966,0.974,0.905,0.771,0.842,1.01,1.72,1.51
CCn1c(C(=O)N(C2CC2)C2CC2)cc2c3c(ncn3C)c(Nc3cc(C)n(C)n3)nc21,0.923,0.951,1,0.938,0.82,0.801,0.844,0.893
C#Cc1cccc(Nc2ncnc3cc(OCCOC)c(OCCOC)cc23)c1 [erlotinib],0.882,0.743,0.852,0.843,0.692,0.788,0.811,0.712
Nc1ncn([C@H]2C[C@H](O)[C@@H](CO)O2)c(=O)n1 [decitabine],0.733,0.724,0.773,0.665,0.964,0.894,1.13,1.36
CN(C)C/C=C/C(=O)Nc1cc2c(Nc3ccc(F)c(Cl)c3)ncnc2cc1O[C@H]1CCOC1,0.936,1.06,0.796,0.769,0.795,0.679,0.666,0.915
Cn1ncnc1[C@H]1c2n[nH]c(=O)c3cc(F)cc(c23)N[C@@H]1c1ccc(F)cc1 [talazoparib],0.824,0.778,0.775,0.743,0.552,0.571,0.794,–
COc1cc2c(cc1O)CC[C@@H]1[C@@H]2CC[C@]2(C)[C@@H](O)CC[C@@H]12 [2-methoxyestradiol],0.765,0.733,0.666,0.851,0.706,0.595,0.626,1.48
CC(=O)O[C@H]1C(=O)[C@@]2(C)[C@H]([C@H](OC(=O)c3ccccc3)[C@]3(O)C[C@H](OC(=O)[C@H](O)[C@@H](NC(=O)c4ccccc4)c4ccccc4)C(C)=C1C3(C)C)[C@]1(OC(C)=O)CO[C@@H]1C[C@@H]2O [paclitaxel],0.866,0.99,0.864,1.42,2.44,2.46,3,2.44
CC/C(=C(\c1ccc(O)cc1)c1ccc(OCCN(C)C)cc1)c1ccccc1 [4-OH-tamoxifen],0.874,0.875,0.857,0.778,1,0.923,0.884,0.993
